Cycloheximide cs: Cycloheximide Counterscreen for Small Molecule Inhibitors of Shiga Toxin; cell reporter, cycloheximide protein synthesis inhibition counterscreen; max response, %; hit rate 12% among 300,000; AID 2314, 2010; in the data active = max response mostly above about 13%, no sharp cut-off; inactive = mostly below about 14%; note: read at 38.3 µM for the half of the compounds with a filed dose; 0% is about no effect
HCV inhibitor: qHTS Assay for Inhibitors of Hepatitis C Virus (HCV); Huh7.5.1 HCVcc-Cre infection, luciferase reporter, 44 h; Potency, µM (series often up to 41.8 µM), inactives show at the highest dose activity change, negative = inhibition, hits mostly inhibitors; hit rate 3.4% among 340,000; note: potency is the fitted concentration of half-maximal effect; % is set by controls: 0 for no effect and ±100 for the full control effect
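Infectious HCV cell culture screen: compound-treated cells (1,000/well, pre-plated 4 h) are infected with HCVcc-Cre at roughly 0.5 moi and grown 44 h. Infection is quantified by luciferase signal after 15 min substrate incubation at room temperature.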
Pf growth 96h: Primary qHTS for delayed death inhibitors of the malarial parasite plastid, 96 hour incubation. P. falciparum luciferase reporter growth, 96 h. Potency, µM (highest dose often 28.7 µM), inactives show at the top dose activity change, negative = inhibition, most hits filed as inhibitors. hit rate 6.9% among 320,000; note: potency is the fitted concentration of half-maximal effect; % is set by controls: 0 for no effect and ±100 for the full control effect
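Parasite growth measured via integrated firefly luciferase reporter in P. falciparum. Infected erythrocytes at 2% hematocrit, 0.05% parasitemia final were treated 96 hours at 37 C under 5% CO2, and luminescence was read.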
AMA1-RON2 inh: qHTS for Inhibitors of AMA1-RON; Towards Development of Antimalarial Drug Lead: Primary Screen; Plasmodium falciparum AMA1 (3D7) - RON2 peptide interaction; hit rate 0.2% among 360,000; AlphaScreen AMA1-biotinylated RON2 peptide binding; Potency, µM (series often up to 58.2 µM), without a hit: top-dose activity change, negative = inhibition, hits mostly inhibitors;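 note: potency is the fitted concentration of half-maximal effect; 0% = vehicle wells and -100% = peptide control; nearly all actives have a fitted effect of over 45% in size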
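AMA1 (3D7) with his tag at 25 nM final met compounds first, then biotinylated RON2 peptide at 25 nM; detection used donor plus acceptor beads, 10 µg/mL apiece, read by AlphaScreen after 30 min at room temperature.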
Shiga inhibitor: A qHTS for Small Molecule Inhibitors of Shiga Toxin. Vero cells, Shiga toxin protein synthesis inhibition reporter. inhibition, % at 38.7 µM. hit rate 9.2% among 290,000; in the data active = inhibition mostly above about 28%, no sharp cut-off; inactive = mostly below about 43%; note: 0% is about no effect
Pf growth 48h: Primary qHTS for delayed death inhibitors of the malarial parasite plastid, 48 hour incubation; P. falciparum luciferase growth in erythrocytes, 48 h; Potency, µM (series often up to 28.7 µM), inactives show top-dose activity change, negative = inhibition, most hits filed as inhibitors; hit rate 5.9% among 310,000; AID 504832, 2011; note: potency is the fitted concentration of half-maximal effect; % is set by controls: 0 for no effect and ±100 for the full control effect
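Parasite viability was followed by luminescence of a genomically integrated firefly luciferase. Cultures held 0.1% parasitemia at 2% hematocrit (final), incubated under 5% CO2 at 37 C.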
The depositor's hits bear a star; i = inactive; ? = inconclusive; / = no result shown; [ ] = another dose, or the depositor's remark. Shown are actives, neighbours in structure and some others; about 21% of the full set was active somewhere. Unless noted, calls come from the whole dose curve; as a rule, active = well fitted curve in the direction sought with a large enough effect; inconclusive = small, poorly fitted or top-dose-only effect, or another doubt; inactive = no such curve, though single readings can be large; an effect the other way counts as inactive or inconclusive.

SMILES	Cycloheximide cs	HCV inhibitor	Pf growth 96h	AMA1-RON2 inh	Shiga inhibitor	Pf growth 48h
COc1ccc(-n2cnc3ccccc3c2=O)c([N+](=O)[O-])c1	1.5	-6.8%	-11.2%	-7.2%	-5.9	7.9%
CSc1ccc(Cl)c(C(=O)N2CCOc3ccccc32)c1	-1.9	-3.1%	-24.7%	-4.9%	-4.0	-2.3%
Cc1cc(=O)n2nc(N3CCCC(C(=O)NCCCN4CC(C)CC(C)C4)C3)sc2n1 (stereo not drawn)	-11.7	14.5%	?	12.4%	-13.5	6.7%
COc1ccc(CCn2c(=N)c(C(=O)NCc3ccco3)cc3c(=O)n4ccccc4nc32)cc1OC	/	?	/	0.0%	/	/
Cc1cc(C(F)(F)F)c2c(N)c(C(=O)Nc3cc(C)on3)sc2n1	55.3*	?	?	20.0%	116.6*	159.3%
O=C(NC(=S)Nc1ccc(Cc2ccncc2)cc1)c1ccccc1Cl	-0.2	2.3%	133.6%	10.5%	-7.4	-13.9%
O=C(NCc1cccc2[nH]ccc12)C1CCC(=O)N(CCc2ccccc2)C1 (stereo not drawn)	11.7	10.3%	?	-6.0%	7.2	-15.4%
Cc1ccc(N2CC(C(=O)OCC(=O)Nc3ccc(Cl)cc3)CC2=O)cc1 (stereo not drawn)	/	8.2%	9.2%	-9.9%	/	17.2%
CCc1ccc(NC(=O)COc2coc(CN3CCc4ccccc4C3)cc2=O)cc1	/	?	?	-11.1%	/	9.28µM*
Cn1nnc(NC(=O)/C=C/c2ccco2)n1	13.5	12.0%	30.4%	-16.2%	10.1	32.9%
CCNC(=O)COC(=O)/C=C/c1ccccc1[N+](=O)[O-]	0.9	22.8%	6.5%	-10.6%	3.2	/
NC(=O)[C@@H]1CCCN1C(=O)c1cc(COc2ccc3c(c2)CCCC3)on1	35.8*	/	?	5.8%	33.9*	2.3%
COc1cc([N+](=O)[O-])c2ncccc2c1	-5.7	/	/	/	-5.6	/
NNC(=O)CNC(=O)Nc1n[nH]c(=S)s1	/	/	/	102.7%	/	/
CCOC(=O)c1cc2c(cn1)[nH]c1ccccc12	27.5*	1.6%[8.37 µM]	?	0.0%	59.1*	30.3%
CCN(CC(=O)Nc1c(F)cccc1F)C(=O)c1ccc(OCc2c(C)noc2C)cc1	/	-2.6%	?	-11.7%	/	?
Cc1c(NC(=O)c2cccnc2Cl)c(=O)n(-c2ccccc2)n1C	-1.2	43.1%	?	-0.2%	14.5	6.0%
O=C(Nc1cccc(S(=O)(=O)N2CCCCCC2)c1)C1CCC1	/	-18.8%	13.1µM*	-8.4%	/	?
Cc1c(C#N)c2ccccc2n1CCOc1ccccc1F	-2.5	-28.0%	2.94µM*	9.3%	-5.5	1.17µM*
COc1ccc(C2CC(c3ccccc3)=NN2C(=O)COC(=O)C2(C)CC2(Cl)Cl)cc1 (stereo not drawn)	7.3	?	9.28µM*	-18.1%	6.9	?
CCn1c(NC(=O)c2ccc(F)cc2)c2ccccc2nc1=O	6.7	13.4%	5.0%	-3.2%	-18.0	4.6%
CCCCc1ccc(-c2c(C#N)c(N)nc3c2CCCC3)s1	0.9	12.6%	13.1µM*	100.9%	-9.2	?
COc1ccc(-n2cnc3sc(-c4ccccc4)cc3c2=O)cc1	43.1*	?	-7.3%	-1.6%	42.6	165.1%
COc1ccc(CNc2nc3ccccc3n2C)c(OC)c1	39.8*	-5.2%	101.3%	-7.9%	81.9*	138.5%
COc1cccc(OCc2cc(C(=O)N3CCNC(=O)C3Cc3ccccc3)no2)c1 (stereo not drawn)	40.0*	-7.7%	14.1%	-3.9%	74.2*	?
Cc1ccn2c(Nc3ccccc3C)c(-c3ccccn3)nc2c1	-2.0	3.98µM*	-15.0%	-53.6%	34.5	?
